The source made the active and inactive calls.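 The calls were made as follows: active = inhibition above the hit cutoff set in the earlier primary screen (cut at about 27% in these data); inactive = the rest.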
target: Protein phosphatase methylesterase 1 (Homo sapiens) (UniProt Q9Y570); experiment: human PME-1 methylesterase inhibition confirmation – biochemical, fluorescence polarization, FP-Rh probe, triplicate (AID 2171); conditions: recombinant PME-1, FP-Rh probe fluorescence polarization; at 5.9 µM; stronger effect = higher value;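 also: 0% = enzyme with DMSO and 100% = wells lacking PME-1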
Sequence (Q9Y570 whole entry, looked up): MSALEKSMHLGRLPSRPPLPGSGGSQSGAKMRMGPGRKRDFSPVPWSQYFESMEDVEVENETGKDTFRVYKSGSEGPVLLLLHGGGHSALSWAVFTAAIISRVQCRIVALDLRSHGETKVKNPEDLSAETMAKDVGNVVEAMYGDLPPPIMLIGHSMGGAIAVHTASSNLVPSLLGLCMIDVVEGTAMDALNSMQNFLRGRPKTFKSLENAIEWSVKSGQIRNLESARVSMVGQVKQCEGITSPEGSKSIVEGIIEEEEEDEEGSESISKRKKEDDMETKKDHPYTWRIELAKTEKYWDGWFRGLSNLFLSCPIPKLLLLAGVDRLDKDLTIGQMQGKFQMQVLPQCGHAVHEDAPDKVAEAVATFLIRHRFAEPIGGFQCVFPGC

inhibition, active:
Cc1ccc(S(=O)(=O)CCSc2cccc(C(=O)Nc3ccccc3C(=O)O)c2)cc1 35.8%
O=C1c2cccc3c(O)ccc(c23)C(=O)N1c1ccc(Cl)cc1 28.3%
COc1ccc(C(=O)c2oc3ccc(OC)cc3c2N)cc1 29.6%
CSC[C@@H]1NC(=S)N(c2ccc(C)cc2)C1=O 38%
Oc1c(Br)cc(Br)cc1CNc1cnc2ccccc2c1 34.8%
Nc1[nH]n(-c2ccccc2)c(=O)c1N=Nc1ccc2c(c1)OCCO2 34.5%
COc1ccc(/C=N/NC(=O)c2cc3c(OC)ccc(OC)c3[nH]2)cc1O 37.8%
CC(C)Nc1nnc(SCC(=O)Nc2ccc3c(c2)C(=O)c2ccccc2C3=O)s1 36.4%
COc1ccc(N=C2NC(=O)S/C2=C\c2ccc(N(C)C)cc2)cc1 37.2%
N#Cc1ccc(Nc2nc(-c3ccc(O)cc3O)cs2)cc1C(F)(F)F 51.9%
Cc1cc(O)c(NC(=S)NC(=O)c2ccc(-c3ccc(Cl)cc3)o2)cc1C 42.2%
Nc1[nH]n(-c2ccccc2)c(=O)c1N=Nc1ccc2c(c1)OCO2 39.8%
CCCCN(C)CCCNC(=O)c1cn(CC)c2ccc(S(=O)(=O)N3CCc4ccccc4C3)cc2c1=O 53.6%
Cc1ccc(/C=N/Nc2ccnc3cc(Cl)ccc23)c(C)c1 53.3%
Cn1c(O)c(/C=N/NC(=O)c2cc3ccccc3cc2O)c2ccccc21 58.7%
COc1ccc(NC(C(=O)Nc2cccc(C(C)=O)c2)c2ccccc2)cc1 (stereo not given) 36%
Cc1cc(N/N=C/c2ccc(O)cc2O)nc(-c2ccccc2O)n1 39.8%

inhibition, inactive:
COc1cc(/C=N/NC(=S)Nc2cccc(S(=O)(=O)N(C)C)c2)ccc1O 14.1%
COc1ccc2oc(C(=O)OCC(=O)N3CCN(S(=O)(=O)c4ccc(C)cc4)CC3)c(C)c2c1 17.9%
Oc1ccc(/C=N/Nc2ccnc3cc(Cl)ccc23)cc1O 5.4%
Cc1cc(Br)ccc1N=C1NC(=O)CS1 -3.07%
COc1cc2c(c(OC)c1OC)-c1ccc(NC(=O)c3ccc(F)cc3)c(=O)cc1[C@@H](NC(C)=O)CC2 0.65%
Cc1cc(-c2nnc(SCC(=O)Nc3nc(-c4ccc(Cl)cc4)cs3)o2)no1 -22.5%
Nc1cc(N)cc(-c2nc3ccccc3[nH]2)c1 3.51%
COc1ccc(-c2c/c(=N\c3nc(-c4ccccc4)c(C)s3)c3ccccc3o2)cc1O 20.8%
CCc1ccc(-c2cc(C(=O)N/N=C/c3c[nH]c4ccccc34)[nH]n2)cc1 12%
Cc1ccsc1C=Nc1ccc(O)cc1 3.81%
Cc1ccc(NC(=S)NC(=O)c2ccc(-c3ccc(Cl)cc3)o2)c(O)c1 22.9%
Cc1cc(C)cc(NC(=S)NCCc2c[nH]c3ccccc23)c1 25.5%
N#C/C(=C\c1ccc(O)c(O)c1)C(=O)Nc1cccc2ncccc12 -29.9%
O=S(=O)(c1ccc(-c2csc(Nc3ccc(Br)cc3)n2)cc1)N1CCCC1 16.5%
CCOC(=O)/C(=N\Nc1ccc(Cl)cc1)c1csc(Nc2ccccc2)n1 14.4%
CC(=O)N1CCN(c2ccc(NC(=S)NC(=O)COc3ccc(C(C)(C)C)cc3)cc2)CC1 26.1%
O=C(CNc1ccc2ccccc2c1)N/N=C/c1ccc(OC(=O)/C=C/c2ccco2)cc1 11.7%
COC(=O)/C(=C(O)\C=C\c1ccccc1[N+](=O)[O-])c1nc2ccccc2[nH]1 21.9%
Nc1ccc(Br)c2c1C(=O)c1ccccc1C2=O 21%
CCCC(=Nc1ccc(N)cc1)C1=C(O)C(C(=O)OC)C(C)(C)CC1=O (stereo not given) 4.48%
CC(=O)c1c(C)n(-c2ccc(N(C)C)cc2)c2ccc(OCC(N)=O)cc12 23.7%
CC(Sc1nnc(NC2CCCCC2)s1)C(=O)Nc1ccc2c(c1)C(=O)c1ccccc1C2=O (stereo not given) -4.4%
CCOC(=O)C1=C(C)Nc2ccccc2N/C1=N\S(=O)(=O)c1cccc(Cl)c1 18.7%

Source: PubChem BioAssay
